For 28 compounds, activation and inhibition results are on record in PubChem BioAssay.

This is one part of the list. A number with no mark means an inactive call. Calls of active or inactive are those of the source. Unless noted, no stated cut-off is given here; in the data, active means inhibition above about 14%; inactive means the rest.

Assay [1] deals with HIV-1 integrase (multimerization). The assay can be described thus: HIV-1 IN multimer formation enhancers, counter-screen for LEDGF/p75 integration inhibitor project, biochemical, TR-FRET (AID 1053131; in the data active means activation above about 8.9%). As to conditions: TR-FRET HIV-1 integrase multimerization, at 7.7 µM, hits give high values. (The purpose of a counterscreen is to sort out artefacts and off-target activity.)
Assay [2] is described as follows: TR-FRET optical interference artefacts, confirmation, artefact control for LEDGF/p75-dependent integration inhibitor project, biochemical, HIV-1 IN multimerization (AID 1053135;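 active means inhibition above the mean over all tested compounds plus 3 SD, which no compound reached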;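 further: 0% = integrase with antibodies and DMSO and 100% = antibodies without integrase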). The following applies: TR-FRET optical interference counterscreen, at 7.7 µM, hits give high values. (In general: In TR-FRET formats the signal depends on donor and acceptor labels being close together.)

Assay [3] deals with HIV-1 integrase / human LEDGF/p75 complex. The assay can be described thus: inhibitors of HIV-1 IN-LEDGF/p75 DNA integration, confirmation, biochemical, TR-FRET (AID 1053136). The following applies: TR-FRET LEDGF/p75-dependent HIV-1 integration, at 3.7 µM, hits give high values.

For the compound `COc1cc(-c2nnc(NC(=O)CS(=O)(=O)c3ccc(Cl)cc3)o2)cc(OC)c1OC`, in assay [1], the activation was 0.46%. In addition, the inhibition – broadly, the drop in the measured response relative to a control, in per cent – was -2.3% in assay [2] and 4.63% in assay [3].

Consider `COc1ccc(C2CC(c3cccs3)=NN2C(=O)COC(=O)c2cc3ccccc3cc2O)cc1OC` (centres undefined), for which, in assay [1], the activation is -0.23%. Besides, the inhibition in assay [2] is 1.12%; in assay [3] it was -6.48%.

On to `O=C(NC1CCCCC1)N1CCc2[nH]c3ccccc3c2C1`, for which the activation in assay [1] is 1.36%. Moreover, the results for the inhibition in assay [2] and in assay [3] were -6.83% and 2.35%, respectively.

As for `Cc1cc(Oc2ccc(Cl)cc2)nc(SCC(=O)c2ccccc2)n1`, the activation in assay [1] is -0.31%. The inhibition was 1.56% in assay [2] and -0.68% in assay [3].

`Cc1ccc(C(=O)NC(=S)Nc2ccc3[nH]c(=O)[nH]c3c2)cc1C`: the activation in assay [1] was -3.75%. Moreover, the inhibition in assay [2] was 19%; in assay [3], 14.8% (active).

Take `O=C1OC(/C=C/c2ccccc2)=NC/1=C/c1ccco1`: in assay [1], the activation was -0.93%. Besides, the inhibition in assay [2] is 4.71%; in assay [3], -2.29%.

In the case of `O=C(O)CCC(=O)Nc1ccc(N2CCOCC2)cc1`, the activation in assay [1] was 0.12%. In addition, the inhibition is -0.6% in assay [2] and 1.39% in assay [3].

For the compound `CSc1nc(N)c(C#N)c(-c2ccccc2Cl)c1C#N`, in assay [1], the activation is -0.67%. The inhibition is 3.41% in assay [2] and 0.36% in assay [3].

For `COc1ccc(C(=O)/C=C/c2ccc(-c3ccccc3)cc2)cc1CSCC(=O)O`, the activation in assay [1] is -1.35%. Besides, the inhibition in assay [2] is 6.82%; in assay [3], 21.8% (active).

Regarding `Cc1cc2c(c(=O)n1Cc1ccco1)C(c1ccccc1)C(C#N)=C(N)O2` (centres undefined), the activation in assay [1] is 1.58%. The figures for the inhibition in assay [2] and in assay [3] were -5.7% and -9.1%, respectively.

With `Cc1ccc(-c2cnc(NC(=O)CCC(=O)N(C)Cc3ccccc3)n2C)cc1`, in assay [1], the activation was 0.12%. Moreover, the inhibition in assay [2] is -0.61%; in assay [3], -6.89%.

Consider `Cc1sc2nc(SCC(=O)c3ccc(O)c(O)c3)n(Cc3ccco3)c(=O)c2c1C`, for which the activation in assay [1] is 8.33%. The inhibition in assay [2] was -41.9%; in assay [3], 39.2% (active).

`O=C(CN(C(=O)c1csnn1)c1cccc(Cl)c1)NC1CCCC1`: in assay [1], the activation was -0.52%. In addition, the inhibition in assay [2] was 2.68%; in assay [3], 3.72%.

On to `Oc1c(CN2CCOCC2)ccc(CN2CCOCC2)c1O`, for which the activation in assay [1] was -0.48%. Also, the inhibition in assay [2] is 1.64%; in assay [3] it was 15.7% (active).

For the compound `CCc1cc2c(SCC(=O)Nc3ncc(Cl)c(C)c3Cl)ncnc2s1`, the activation in assay [1] is -0.15%. Further, the values for the inhibition in assay [2] and in assay [3] were 0.78% and 0.88%, respectively.

Regarding `COc1ccccc1-c1cc(C(=O)NCCCn2ccnc2)no1`, the activation in assay [1] is 1.02%. Moreover, the results for the inhibition in assay [2] and in assay [3] were -3.78% and -0.05%, respectively.

Turning to `CC(=O)OCC1(O)CC23CCC4c5ccoc5CCC4(C)C2CCC1C3` (centres undefined), the activation in assay [1] is 0.06%. For the same compound, the values for the inhibition in assay [2] and in assay [3] were -0.26% and 9.45%, respectively.

`CN(C)c1ccc(C(CC(=O)O)C(=O)O)cc1` (centres undefined): the activation in assay [1] was 3.35%. Also, the inhibition in assay [2] is -16.9%; in assay [3], 0.73%.

Take `Cc1cc(=O)oc2c3c(cc(OCC(=O)N[C@H](C(=O)O)c4ccccc4)c12)OC(C)(C)CC3`: in assay [1], the activation is -0.04%. Further, the inhibition is 0.3% in assay [2] and -1.12% in assay [3].

In the case of `O=C(O)c1ccc(NN=CC2=C(N3CCOCC3)/C(=C/c3ccccc3)CC2)cc1`, in assay [1], the activation is 3.07%. For the same compound, the inhibition is -10.9% in assay [2] and 16.6% (active) in assay [3].

As to `COc1ccc(NC(=O)C(NC(C)=O)C(=O)NCc2ccccc2Cl)cc1` (centres undefined), in assay [1], the activation is -0.36%. The inhibition in assay [2] was 1.86%; in assay [3], 2.33%.

Turning to `COC(=O)C1=C(C)N(C)C(=O)NC1c1ccc([N+](=O)[O-])o1` (centres undefined), the activation in assay [1] is 0.76%. The figures for the inhibition in assay [2] and in assay [3] were -3.75% and 0.3%, respectively.

For `CC1(C(=O)NS(=O)(=O)c2ccccc2)CCN1C(=O)Cc1ccc(-c2ccccc2)cc1` (centres undefined), the activation in assay [1] is -0.39%. The inhibition in assay [2] was 2.02%; in assay [3], 1.27%.

Turning to `Cn1c(SCc2nc3ccccc3s2)nnc1-c1ccc2c(c1)OCO2`, in assay [1], the activation is 0.47%. The inhibition in assay [2] was -2.33%; in assay [3] it was -2.11%.

Consider `Oc1cc(O)c2c(c1)OC(c1ccc(O)c(O)c1)C(O)C2` (centres undefined), for which the activation in assay [1] was 10.4% (active). For the same compound, the inhibition is -52.5% in assay [2] and -0.79% in assay [3].

As for `CCCCNC(=O)OC1CC2CC1[C@H]1CCCCN1C2=O` (some centres undefined), the activation in assay [1] was -0.71%. For the same compound, the inhibition is 3.63% in assay [2] and -1.12% in assay [3].

With `CCOC(=O)/C(C#N)=C\c1c(C)cc(C)c(COC(C)=O)c1C`, the activation in assay [1] was 0.2%. For the same compound, the inhibition in assay [2] was -1.03%; in assay [3], 3.21%.

For the compound `Cc1ccc(/C=C/C(=O)Nc2ccc([N+](=O)[O-])c(NC(=O)/C=C/c3ccc(C)o3)c2)o1`, the activation in assay [1] was 14.2% (active). Also, the values for the inhibition in assay [2] and in assay [3] were -71.7% and 41.9% (active), respectively.
